28 molecules from PubChem BioAssay (NCATS) can be followed below.

Results filed as inconclusive are left out. Entries that show only a call come without a potency. Unmarked numbers belong to inactive results. Activity calls are given as the source filed them. Unless noted, the call rests on the fitted dose curve; in most records, active means well fitted curve in the direction sought with a large enough effect; inconclusive means small, poorly fitted or top-dose-only effect, or another doubt; inactive means no such curve, though single readings can be large; an effect the other way counts as inactive or inconclusive.

Experiment [1] can be described thus: qHTS assay to identify small molecule inhibitors of chordoma cells - UCH-1 (AID 1259355). Further: nearly all actives have a fitted effect of over 55% in size. Further: potency means the concentration at half of the fitted maximal effect; series mostly up to about 46 µM. The gist of the method: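 Seed 800 cells per well; incubate overnight at 37 C, 5% CO2. Add test compounds (15 concentrations), then the auranofin–topoisomerase-agent combination. Incubate 48hr, add CellTiter-Glo, wait 30min, read luminescence.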
Background: qHTS replaces the single test concentration by a dilution series.

Experiment [2] is described as follows: qHTS assay to identify small molecule inhibitors of chordoma cells - UCH-2 (AID 1259356). Further: potency means the concentration at half of the fitted maximal effect.
A short description of experiment [3]: qHTS assay for small molecule antagonists of the retinoid-related orphan receptor gamma (ROR-gamma) signaling pathway - cell viability counter screen (AID 720652; active means well fitted curve in the direction sought with a large enough effect in the repeat runs; an effect the other way counts as inactive or inconclusive;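 further: CHO reporter cells with doxycycline-induced ROR-gamma expression; series mostly up to about 92 µM; compound exposure lasted 16 hr before ATP read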). The gist of the method:
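Counter screen in CHO cells carrying TET-inducible ROR-gamma and an ROR response element-luciferase reporter; cells plated 5 hr, compound pinned, doxycycline added, then 16 hr at 37 C. Viability read as intracellular ATP by CellTiter-Glo luminescence.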

Experiment [4] can be described thus: qHTS assay for small molecule agonists of the antioxidant response element (ARE) signaling pathway measured by Nrf2-dependant transcriptional activity - cell viability counter screen (AID 720653; active means well fitted curve in the direction sought with a large enough effect in the repeat runs; an effect the other way counts as inactive or inconclusive). Particulars: ARE-bla HepG2 viability, CellTiter-Glo ATP luminescence, 16 h; hits give low values. The gist of the method:
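Cytotoxicity counter screen: intracellular ATP quantified by CellTiter-Glo luminescence in the same ARE-bla HepG2 plates, after 16 h compound exposure and a 2 h beta-lactamase substrate step.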

Experiment [5] is described as follows: qHTS Assay for Identifying Gametocytocidal Compounds (AID 743244).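 Further: actives lower the fluorescent signal which means gametocytes are killed.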 Particulars: P. falciparum 3D7 stage III-V gametocytes, alamarBlue, 72 h; max response: hits give low values. The gist of the method: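 Compounds are pinned into medium, gametocytes (stage III–V, 3D7, 20,000 cells/well) added, and plates held 72 h at 37 °C in 5% CO2. AlamarBlue follows for 24 h before fluorescence reading.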

Experiment [6] in a line: qHTS assay for cell viability of the p53RE-bla HCT-116 cell line (AID 743292). Further: nearly all actives have a fitted effect of over 55% in size. The gist of the method:
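Viability of compound-treated p53RE-bla HCT-116 cells is taken from ATP-dependent luciferase luminescence. Treatment lasts 16 h at 37 C after a 5 h settling period; detection follows 30 min at room temperature.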

Turning to `CN(C)CCC=C1c2ccccc2C(C)(C)c2ccccc21`, the Potency entry in experiment [1] and in experiment [2] was “inactive” throughout.
Turning to `CC1=C(/C=C/C(C)=C/C=C/C(C)=C/C=C/C=C(C)/C=C/C=C(C)/C=C/C2=C(C)C[C@@H](O)CC2(C)C)C(C)(C)C[C@H](O)C1`, the Potency result in experiment [1] and in experiment [2] was “inactive” in each case.
Take `CC(C)NCC(O)COc1ccccc1-n1cccc1` (stereo not drawn): the Potency entry in experiment [1] and in experiment [2] was “inactive” throughout.
As to `O=C(OC1C[C@@H]2CC3C[C@H](C1)N2CC3=O)c1c[nH]c2ccccc12` (stereo partly drawn), the Potency entry in experiment [1] and in experiment [2] was “inactive” throughout.
Consider `CN(C)CCC(O)(c1ccccc1)c1ccccc1Cl` (stereo not drawn), for which the Potency result in experiment [1] and in experiment [2] was “inactive” each time.
For `N#Cc1ccc2c(c1)N(CCCN1CCC(O)CC1)c1ccccc1S2`, the Potency result in experiment [1] is “inactive”.
`C=C1CC[C@H](O)CC1=C/C=C1\CCC[C@]2(C)[C@@H]([C@H](C)CC[C@@H](O)C(C)(C)O)CC[C@@H]12`: in experiment [1], the Potency result was “inactive”.
Regarding `CC[C@@H](C(=O)[C@@H](C)[C@@H](O)[C@H](C)[C@@H]1O[C@@H]([C@@H](CC)C(=O)O)CC[C@@H]1C)[C@H]1O[C@]2(C=C[C@@H](O)[C@]3(CC[C@@](C)([C@H]4CC[C@](O)(CC)[C@H](C)O4)O3)O2)[C@H](C)C[C@@H]1C`, in experiment [1], the Potency was 11.2 µM (active). For the same molecule, in experiment [2], the Potency entry was “inactive”.
In the same order, the values of `CC(C)=CCC/C(C)=C/C=C/C(C)=C/C=C/C(C)=C/C=C/C=C(C)/C=C/C=C(C)/C=C/C=C(\C)CCC=C(C)C` are “inactive” and “inactive”.
In the same order, the values of `CCSc1ccc2c(c1)N(CCCN1CCN(C)CC1)c1ccccc1S2` are “inactive” and “inactive”.
In the same order, the values of `C[C@]12CC[C@@H]3c4ccc(OC(=O)c5ccccc5)cc4CC[C@H]3[C@@H]1CC[C@@H]2O` are “inactive” and “inactive”.
Turning to `C[N@+]12CCCC[C@@H]1CCC(=C(c1cccs1)c1cccs1)C2`, the Potency entry in experiment [1] and in experiment [2] was “inactive” each time.
Take `C=CC[C@@H]1/C=C(\C)C[C@H](C)C[C@H](OC)[C@H]2O[C@@](O)(C(=O)C(=O)N3CCCC[C@H]3C(=O)O[C@H](/C(C)=C/[C@@H]3CC[C@@H](O)[C@H](OC)C3)[C@H](C)[C@@H](O)CC1=O)[C@H](C)C[C@@H]2OC`: the Potency result in experiment [1] and in experiment [2] was “inactive” each time.
With `CC(CN(C)C)CN1c2ccccc2Sc2ccc(C(F)(F)F)cc21` (stereo not drawn), the Potency entry in experiment [1] and in experiment [2] was “inactive” in each case.
Turning to `CCCC(CCC)C(=O)OC1C[C@H]2CC[C@@H](C1)[N+]2(C)C` (stereo partly drawn), the Potency entry in experiment [1] and in experiment [2] was “inactive” throughout.
As to `CN(C)C(=O)CCSC(SCCC(=O)O)c1cccc(/C=C/c2ccc3ccc(Cl)cc3n2)c1` (stereo not drawn), the Potency result in experiment [1] and in experiment [2] was “inactive” in each case.
For `CCOC(=O)C1=C(COCCN)NC(C)=C(C(=O)OC)C1c1ccccc1Cl` (stereo not drawn), the Potency entry in experiment [1] and in experiment [2] was “inactive” in each case.
Turning to `COc1ccc2c(c1)N(C[C@H](C)CN(C)C)c1ccccc1S2`, the Potency entry in experiment [1] and in experiment [2] was “inactive” in each case.
`C[C@@H]1C[C@H]2[C@@H]3C[C@H](F)C4=CC(=O)C=C[C@]4(C)[C@@]3(Cl)[C@@H](O)C[C@]2(C)[C@H]1C(=O)COC(=O)C(C)(C)C`: the Potency result in experiment [1] and in experiment [2] was “inactive” throughout.
On to `CC(C)[C@@H](C)/C=C/[C@@H](C)[C@H]1CC[C@H]2/C(=C/C=C3\C[C@@H](O)CC[C@@H]3C)CCC[C@]12C`, for which the Potency entry in experiment [1] and in experiment [2] was “inactive” each time.
As to `CN1CCCC(CN2c3ccccc3Sc3ccccc32)C1` (stereo not drawn), the Potency result in experiment [1] and in experiment [2] was “inactive” throughout.
Consider `NC(=O)c1cc[n+](CC2=C(C(=O)O)N3C(=O)[C@@H](NC(=O)C(c4ccccc4)S(=O)(=O)[O-])[C@H]3SC2)cc1` (stereo partly drawn), for which the Potency entry in experiment [1] and in experiment [2] was “inactive” in each case.
Regarding `Cc1cc(-c2ccc(N=Nc3c(S(=O)(=O)O)cc4cc(S(=O)(=O)O)cc(N)c4c3O)c(C)c2)ccc1N=Nc1c(S(=O)(=O)O)cc2cc(S(=O)(=O)O)cc(N)c2c1O`, the Potency was 11.2 µM (active) in experiment [1] and 8.2 µM (active) in experiment [2].
In the same order, the values of `CC(=O)c1ccc2c(c1)N(CCCN1CCN(CCO)CC1)c1ccccc1S2` are “inactive” and “inactive”.
Taken in the same sequence, the figures for `c1ccc2c(c1)Sc1ccccc1N2CCN1CCCC1` were “inactive” and “inactive”.
Taken in the same sequence, the figures for `NC(=S)N=Nc1ccc(NN=C(N)N)cc1` were “inactive” and “inactive”.
On to `CC[C@@]1([C@@H]2O[C@@H]([C@H]3O[C@@](O)(CO)[C@H](C)C[C@@H]3C)C[C@@H]2C)CC[C@H]([C@]2(C)CC[C@]3(C[C@H](O)[C@@H](C)[C@@H]([C@@H](C)[C@@H](OC)[C@H](C)C(=O)O)O3)O2)O1` (stereo in doubt), for which the Potency in experiment [1] was 1.26 µM (active). The Potency result in experiment [2] is “inactive”.
As for `NCCN`, the outcome in experiment [3] and in experiment [6] was inactive. Moreover, the max response is -3.91% in experiment [4] and 20.9% in experiment [5]. Besides, the Potency entry in experiment [1] and in experiment [2] was “inactive” in each case.
